High-throughput results (PubChem)
JMJD2A Tudor: JMJD2A Tudor domain (human) inhibition. AlphaScreen JMJD2A-Tudor / H3K4me3 peptide binding. actives 4.4% (n = 390,000). O75164. Potency, µM (highest dose often 114 µM), actives largely listed as inhibitors; note: nearly all actives have a fitted effect of over 50% in size
BAZ2B block: inhibitors of human BAZ2B bromodomain; AID 504333; actives 4.4% (n = 360,000); AlphaScreen BAZ2B-H3K14Ac peptide displacement; Potency, µM (top dose mostly 114 µM), hits mostly inhibitors; note: nearly all actives have a fitted effect of over 60% in size
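AlphaScreen displacement of biotin-H3(5-23)K14Ac peptide (50 nM final) from BAZ2B (50 nM final) in PBS pH 7.4, 0.01% Tween-20; complex preformed 30 min RT, then compounds (top 110 uM) 30 min RT, beads 20 min dark.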
G9a block: inhibitors of human histone lysine methyltransferase G9a; G9a H3K9 monomethylation, AlphaScreen, 2 h; Potency, µM (top dose mostly 102 µM), hits mostly inhibitors; actives 8.8% (n = 350,000); AID 504332; note: nearly all actives have a fitted effect of over 75% in size
Target sequence (Q96KQ7 913-1193 limits assumed): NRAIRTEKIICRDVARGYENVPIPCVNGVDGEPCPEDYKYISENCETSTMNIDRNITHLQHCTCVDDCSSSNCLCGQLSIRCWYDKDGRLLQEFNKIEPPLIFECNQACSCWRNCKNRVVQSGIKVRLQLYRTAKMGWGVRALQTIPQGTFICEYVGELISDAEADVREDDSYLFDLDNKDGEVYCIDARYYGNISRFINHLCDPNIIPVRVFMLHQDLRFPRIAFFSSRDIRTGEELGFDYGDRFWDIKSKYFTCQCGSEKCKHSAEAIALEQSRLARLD
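Methyltransferase reactions run at room temperature for 2 h (20 nM enzyme, 500 nM biotin-H3K9 peptide, 20 uM SAM) after a 15 min compound preincubation; product detected by AlphaScreen beads and anti-H3K9me1 antibody.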
PLK1 PBD inh: inhibitors of human PLK1 polo-box domain binding. Plk1 PBD binding of FITC phosphopeptide, fluorescence polarization. Potency, µM, most hits filed as inhibitors. actives 2.8% (n = 360,000). AID 720504; note: series mostly up to about 57 µM; nearly all actives have a fitted effect of over 65% in size
Sfp inh: inhibitors of Bacillus subtilis Sfp phosphopantetheinyl transferase; Q9F4F7; Biochemical Sfp PPTase activity, qHTS; Potency, µM, hits mostly inhibitors; actives 3.5% (n = 310,000); AID 1490;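 note: the enzyme is Sfp with the accession as filed and its product quenches rhodamine fluorescence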
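After 15 min at room temperature with compound, 15 nM Sfp received 5 uM rhodamine-CoA plus 12.5 uM BHQ-2-ybbR (50 mM Hepes pH 7.6, 10 mM MgCl2). Rate came from the fluorescence difference over 30 min, ex 525/em 598 nm.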
HP1b binding inh: blocks HP1-beta chromodomain binding to methylated histone tails; P83916; AlphaScreen HP1-beta / biotin-H3K9me3 peptide binding; Potency, µM (titrated, usually from 114 µM), most hits filed as inhibitors; actives 0.56% (n = 390,000); AID 540317; note: nearly all actives have a fitted effect of over 70% in size
Target sequence (P83916 whole entry, looked up): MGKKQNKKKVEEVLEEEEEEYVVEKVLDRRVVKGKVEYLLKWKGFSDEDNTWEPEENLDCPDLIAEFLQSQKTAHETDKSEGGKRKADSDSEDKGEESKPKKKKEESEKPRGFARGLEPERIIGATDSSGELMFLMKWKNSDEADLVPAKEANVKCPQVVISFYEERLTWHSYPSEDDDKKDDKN
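HP1-beta protein (50 nM final) preincubated 30 min at room temperature with biotinylated H3(1-18)K9me3 peptide (50 nM) in PBS pH 7.4, 0.01% Tween-20, then compound added for 30 min. AlphaScreen streptavidin donor/nickel chelate acceptor beads (10 ug/mL final), 30 min dark, luminescence read.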
Hits are given with their value; i = inactive; ? = inconclusive; nt = not tested or not shown; [ ] = another dose, or the depositor's remark. The list is not random: actives were taken first. Their share in the collection is about 12%. Calls come from the whole dose curve; as a rule, active = well fitted curve in the direction sought with a large enough effect; inconclusive = small, poorly fitted or top-dose-only effect, or another doubt; inactive = no such curve, though single readings can be large; an effect the other way counts as inactive or inconclusive.

SMILES	JMJD2A Tudor	BAZ2B block	G9a block	PLK1 PBD inh	Sfp inh	HP1b binding inh
Cc1cc(S(=O)(=O)Nc2ccc(C(=O)N3CCN(c4ccccc4O)CC3)cc2)ccc1F	i	i	i	i	i	i
COC(=O)c1cn(C(=O)c2ccc(OC)cc2)c2ccccc12	i	i	i	i	i	i
COc1cccc(/C=C2\SC(=S)N(C(C(=O)O)c3ccccc3)C2=O)c1OC (stereo not drawn)	?	?	?	?	79µM	?
c1ccc(C2=Nn3c(nnc3-c3n[nH]c4c3CCC4)SC2)cc1	?	i	?	i	i	i
C/C(=N\NC(=O)c1sccc1C)c1cccnc1	i	i	i	i	i	i
CCOc1ccc2nc(NC3=NC(c4ccc(OC)cc4)CC(=O)N3)nc(C)c2c1 (stereo not drawn)	79µM	i	10µM	i	22µM	?
O=C(O)C1Cc2ccccc2CN1C(=O)CSc1nnc2ccccn12 (stereo not drawn)	i	nt	50µM	i	i	i
COC(=O)C1=C(C)N(Cc2ccccc2)C(=NCc2ccco2)N[C@H]1c1cccc(F)c1	?	nt	nt	i	nt	i
CCCCOC(=O)Nc1ccc(S(=O)(=O)Nc2ncccn2)cc1	i	i	nt	i	i	i
COc1cc(/C=N/n2c(-c3cc(C)[nH]n3)n[nH]c2=S)cc(OC)c1OC	1.41µM	i	2.51µM	i	31.6µM	i
Cc1sc(NC(=O)CSc2nc(O)cc(=O)[nH]2)nc1-c1ccccc1	i	?	?	i	i	i
COCC(=O)N1CCC2(CCCN(Cc3ccccc3OC)C2)CC1	nt	nt	i[12.7 µM]	nt	i	nt
OCCC1CN(Cc2c(O)ccc3ccccc23)CCN1CCc1ccccc1 (stereo not drawn)	?	i	2µM	23.8µM	i	i
CN(C)c1ccc(CNC(=O)c2ccc(Cn3c(SCc4ccccc4)nc4cccnc43)cc2)cc1	?	?	10µM	nt	nt	i
COc1ccc(S(=O)(=O)N2CCOCC2)cc1C(=O)N(C)Cc1ccco1	i	nt	nt	i	nt	i
CCN(Cc1ccccc1)C(=O)Cn1c(=O)n(Cc2ccccc2)c(=O)c2c1c1cc(OC)ccc1n2C	i	i	i	nt	nt	i
Oc1ccc(NC(=S)Nc2ccc(O)cc2)cc1	i	i	50µM	i	45µM	i
O=C(Cn1cnc2ccccc2c1=O)N1CCN(S(=O)(=O)c2ccc(F)cc2)CC1	i	i	i[12.7 µM]	i	nt	i
CCCN(CCC)C1CC(=O)N(Cc2ccccc2)C1=O (stereo not drawn)	i	i	25µM	i	?	i
COc1ccc(/C=C/C(=O)N/C(=C\c2ccco2)C(=O)NCCc2nc3ccccc3[nH]2)cc1	?	?	45µM	i	?	i
CCOC(=O)N1CCN(C(=O)CN(C)S(=O)(=O)c2ccc(OC)c(OC)c2)CC1	i[11.4 µM]	i	i	12µM	i	i
Cc1cccc(CCNC(=O)CC2C(=O)NCCN2Cc2ccccc2C)n1 (stereo not drawn)	i	i	50µM	i	i	i
COc1ccc(CCNC(=O)CSc2nc3ccsc3c(=O)n2CC2CCC(C(=O)O)CC2)cc1OC (stereo not drawn)	i	i	i	i	i	i
O=C(C1CC(=O)N(c2ccc3c(c2)OCCO3)C1)N1CCN(Cc2ccccc2F)CC1 (stereo not drawn)	i	i	i	i	nt	i
COCCN(C(=O)COC(=O)c1ccccc1Nc1ccccc1)c1c(N)n(Cc2ccccc2)c(=O)[nH]c1=O	i	i	14.1µM	i	nt	i
SMILES	JMJD2A Tudor	BAZ2B block	G9a block	PLK1 PBD inh	Sfp inh	HP1b binding inh
CCCCn1c(N)c(N(CC(C)C)C(=O)CSCC(=O)Nc2ccc(OC)cc2)c(=O)[nH]c1=O	i	i	i	i	nt	i
Cc1cc(=O)[nH]c(N/N=C/c2c[nH]c3ccccc23)n1	i	i	?	i	28.2µM	i
COc1ccc(CCNC(=O)CSc2ccc3ccccc3c2)cc1OC	i	i	25.1µM	i	i	i
c1ccc(-c2cc(-c3ccccc3)ncn2)cc1	i	nt	nt	i	nt	i
O=C(O)COc1ccc2c(c1)O/C(=C\c1cccs1)C2=O	i	i	i	i	i	i
COc1ccc(CC(=O)Nc2cc(Cl)ccc2N2CCCC2)cc1	i	i	44.7µM	i	i	i
COc1ccccc1C(=O)OCC(=O)NC12CC3CC(CC(C3)C1)C2	i	i	?	i	nt	i
CC(=O)NC(c1cccc(F)c1)c1nc(-c2cccc(C(F)(F)F)c2)cs1 (stereo not drawn)	nt	nt	nt	i	nt	nt
CCOC(=O)C[C@H]1c2cc(F)ccc2S(=O)(=O)N1Cc1ccc(OC)cc1	i	nt	nt	i	nt	i
CCN(CC)c1ccc(NC(=O)C2CCN(S(=O)(=O)c3cnc[nH]3)CC2)c(C)c1	?	nt	11.2µM	nt	nt	i
CCN(CC)S(=O)(=O)c1ccc(-c2csc(=Nc3cccc(C(F)(F)F)c3)n2Cc2ccc3c(c2)OCO3)cc1	?	i	?	nt	nt	i
Cc1c(C(=O)N2CCC(C)CC2)c(S(=O)(=O)NCc2ccc(Br)cc2)c(C)n1C	i	i	i[12.7 µM]	nt	nt	i
CCOc1ccc(NS(=O)(=O)c2ccc(-c3cc(C)no3)s2)cc1	i	i	i	nt	nt	i
Cn1cccc1CC(=O)NNC(=S)Nc1ccc(F)cc1	?	i	?	i	i	i
Cc1cc(Nc2ccc(Br)c(C)c2)n2nc(C)nc2n1	?	i	i	30µM	i	i
O=c1c(O)c(-c2ccccc2)oc2ccc3occc3c12	nt	nt	nt	nt	i	nt
Oc1cccc(C(Nc2ccccn2)c2ccc3cccnc3c2O)c1Cl (stereo not drawn)	22.4µM	22.4µM	?	nt	nt	i
Clc1cccc(OCCCCN2CCCCC2)c1	22µM	56µM	?	i	i	?
O=C(O)c1cc(N/N=C/c2ccc3c(c2)OCCO3)ccc1Cl	i	i	?	i	i	i
CC(C)Cc1ccc(C(C)/C=C2/CCC(CN3CCCCC3)C2=O)cc1 (stereo not drawn)	?	nt	nt	13.4µM	nt	i
Cc1nc(C(F)(F)F)c(C(=O)N/N=C(\N)c2cccnc2)s1	28.2µM	79.4µM	i	i	?	i
CCN(Cc1ccccc1)S(=O)(=O)c1ccc(C(=O)N(CCCN(C)C)c2nc3ccc(F)cc3s2)cc1	?	28.2µM	nt	i	89.1µM	i
Cc1ccc(-c2c(C(=O)N/N=C/C3CCCCC3)nnn2-c2nonc2N)cc1	i	79.4µM	i	i	i	i
